# In the library only some 10% were active in any assay of this set; here they are far more common.
# FLuc inh – Firefly luciferase inhibition profiling of diverse chemical library using quantitative high-throughput screening; Potency, µM (highest dose often 115 µM), usual class: inhibitors; actives 2.5% (n = 76,000); purified P. pyralis luciferase, luminescence, biochemical; AID 1347043, 2019; note: nearly all actives have a fitted effect of over 65% in size
# Target sequence (P08659 whole entry, looked up): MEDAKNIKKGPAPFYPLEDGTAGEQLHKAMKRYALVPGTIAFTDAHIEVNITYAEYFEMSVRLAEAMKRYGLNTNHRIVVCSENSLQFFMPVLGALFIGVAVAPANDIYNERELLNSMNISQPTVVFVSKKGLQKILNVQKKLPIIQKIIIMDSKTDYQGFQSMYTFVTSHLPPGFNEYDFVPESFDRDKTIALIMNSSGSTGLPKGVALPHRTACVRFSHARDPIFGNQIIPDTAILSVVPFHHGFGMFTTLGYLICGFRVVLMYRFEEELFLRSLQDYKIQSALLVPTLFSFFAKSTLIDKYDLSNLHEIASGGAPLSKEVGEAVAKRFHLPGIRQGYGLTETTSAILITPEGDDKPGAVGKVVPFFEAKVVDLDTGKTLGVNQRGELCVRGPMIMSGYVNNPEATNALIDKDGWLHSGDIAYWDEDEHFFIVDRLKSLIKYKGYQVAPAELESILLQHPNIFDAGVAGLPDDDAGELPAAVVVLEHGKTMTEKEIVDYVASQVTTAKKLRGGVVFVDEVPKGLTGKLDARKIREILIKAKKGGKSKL
#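 FLuc 10nM, D-luciferin 10uM, ATP 10uM, Mg acetate 10mM, Tris acetate pH 7.5, Tween/BSA; cpd qHTS; enzyme added last; CCD luminescence.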
# GPT2 inh – Primary qHTS assay for inhibitors of Glutamate pyruvate transaminase 2 (GPT2) | Alanine aminotransferase 2 (Homo sapiens), Q8TD30 | Recombinant GPT2, coupled pyruvate oxidase/HRP Amplex Red fluorescence | Potency, µM (top dose mostly 57.7 µM), inactives show at the top dose activity change, negative = inhibition, actives largely listed as inhibitors | actives 0.25% (n = 100,000) | AID 1671188, 2021; note: nearly all actives have a fitted effect of over 60% in size
#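 Fluorescence of coupled pyruvate oxidase/HRP/Amplex Red system (50uM Amplex, 30 min, dark) reports pyruvate formed by GPT2. Enzyme reaction: 10ng/uL GPT2, 2mM L-alanine, 250uM a-KG, 30 min room temperature, pH 7.5; 50uM AOA control.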
# 3T3 cytotox – Cytotoxic Profiling in NIH 3T3 Cell Line of Diverse Libraries Using Quantitative High-Throughput Screening. NIH 3T3 viability, CellTiter-Glo ATP luminescence, 48-72 h. Potency, µM (series often up to 96.7 µM), for the others: top-dose activity change, negative = cytotoxicity, most hits filed as inhibitors. actives 4.3% (n = 94,000); note: nearly all actives have a fitted effect of over 55% in size
#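 Cells were seeded at 400 per well, treated with pin-transferred compound, and kept 48 or 72 hr at 37 °C before CellTiter-Glo addition and luminescence imaging of cellular ATP.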
# NPR1 antag – Natriuretic polypeptide receptor (hNpr1) antagonism - Primary qHTS; HEK293 hNpr1 GloSensor cGMP, ANP-stimulated luminescence; Potency, µM (doses to about 46.3 µM), for inactives: at the top dose activity change, negative = inhibition, most hits filed as inhibitors; actives 1.6% (n = 76,000); calls by dose curve; note: nearly all actives have a fitted effect of over 60% in size
#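 HEK293 cells stably expressing human Npr1 and cGMP GloSensor pGS-40F, loaded 2 h with 2% GloSensor reagent, given compound 30 min at room temperature. Luminescence read before and 20 min after 0.1 nM hNppA.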
# HEK cytotox – Cytotoxic Profiling in HEK 293 Cell Line of Diverse Libraries Using Quantitative High-Throughput Screening. HEK 293 viability, ATP luminescence (CellTiter-Glo), 48-72 h. Potency, µM (highest dose often 115 µM), for the others: at the highest dose activity change, negative = cytotoxicity, actives largely listed as inhibitors. actives 6.6% (n = 94,000). AID 1345083, 2018; note: nearly all actives have a fitted effect of over 60% in size
#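 HEK 293 seeded at 250 cells/well receive compound via pintool. After 48 or 72 hr at 37 degree Celsius, 5% CO2 and 95% humidity, CellTiter-Glo is dispensed and luminescence read following 10 min at room temperature.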
# * = called active by the depositor; i = inactive; ? = inconclusive; nt = no result shown; [ ] = dose if it differs, or a comment. Unless noted, calls come from the whole dose curve; as a rule, active = well fitted curve in the direction sought with a large enough effect; inconclusive = small, poorly fitted or top-dose-only effect, or another doubt; inactive = no such curve, though single readings can be large; an effect the other way counts as inactive or inconclusive. % is set by controls: 0 for no effect and ±100 for the full control effect; potency is the fitted concentration of half-maximal effect.
SMILES,FLuc inh,GPT2 inh,3T3 cytotox,NPR1 antag,HEK cytotox
Cc1cc(C)c(CNC(=O)c2cc(-c3ccccc3C)cc3ncn(C)c23)c(=O)[nH]1,i,2.0%[88.5 µM],?,-4.6%[70.6 µM],112µM*
O=[N+]([O-])c1cccc(-c2noc([C@@H]3C[C@@H](O)CN3Cc3ncc[nH]3)n2)c1,i,-8.4%[88.5 µM],-19.7%[174 µM],3.4%[70.6 µM],-16.6%[172 µM]
O=C(c1cc2ccccc2[nH]1)N1CCC2(C1)NC(=O)N(Cc1ccc(Cl)cc1)C2=O (stereo unspecified),?,0.6%,?,-8.0%,35.5µM*
Cc1sc2ccn(CC(C)C)c(=O)c2c1C(=O)N1CCC(C)CC1,i,i,-0.9%,7.5%,44.7µM*
Cc1ccc(CN2CC3(COCC2=O)CN(c2ccccc2)C3)cc1C,i,0.7%[88.5 µM],?,-16.4%[70.6 µM],?
CO[C@H]1C(=O)N(C2CCN(C(=O)c3ccccn3)CC2)[C@H]1c1ccncc1,nt,-0.3%,-0.6%,nt,i
O=C(c1cc(CN2CCOCC2)on1)N1CCc2c(nc3cc(-c4ccccc4)[nH]n3c2=O)C1,i,-5.9%,-2.5%,-11.8%,11.3%
COC[C@@H]1[C@H](C(=O)N2CCN(c3cccc(C)c3)CC2)CCC(=O)N1C,i,4.3%,-14.4%,-4.0%,4.9%
COc1ccccc1N1CCN(C(=O)c2ccc3c(c2)C(O)CCCCCN3C)CC1 (stereo unspecified),i,i,?,-18.3%,44.7µM*
Fc1ccc2c(c1)nc1n2[C@@H](CNC2CCC2)COC1,i,i,70.8µM*,2.0%[70.6 µM],?
Cc1cc(O)c2c(c1)C(=O)c1cc(O)cc(O)c1C2=O,nt,-19.8%,nt,nt,nt
CNC(=O)[C@@H]1C[C@H](Oc2cccnc2)CN1C(=O)Cc1ccccc1,i,i,i,-0.6%,i
CCN1C(=O)C2CC3(CCN(C(=O)c4cc5ccc(OC)cc5[nH]4)CC3)CN2C1=O (stereo unspecified),i,-19.4%,-25.5%,-17.5%,-29.9%
O=C(NCc1ccc(F)cc1)C1CCc2sc(C(=O)N3CCCC3)cc2C1 (stereo unspecified),i,i,?,-2.0%,50.1µM*
CC(C)(C)c1ccc(C(=O)NCc2nnc3c(-c4nc(C5CC5)no4)cccn23)cc1,15.8µM*,i,?,-15.6%,?
CCOc1ccccc1CN1CCC2(CCN(C(=O)C(C)(C)C)CC2)Oc2ccccc21,i,i,31.6µM*,4.6%,39.8µM*
O=C1CCN(S(=O)(=O)c2ccccc2)CCCN(C(=O)COc2ccccc2)CCN1,i,i,?,8.1%,i
O=C(NC1CC1)C1CCCN1Cc1ccc(-c2cncnc2)cc1 (stereo unspecified),nt,i,-0.4%,nt,i
C[C@H]1[C@@H]2[C@H]3OC(=O)[C@@H](C)[C@@H]3CC[C@@]2(C)CC[C@@H]1NC(=O)C1CCCCC1,i,-7.1%[88.5 µM],?,-19.6%[70.6 µM],100µM*
CCCCc1cc(C[C@H]2CNCC[C@H]2CC(=O)Nc2ccccc2)no1,i,i,?,-9.3%[70.6 µM],63.1µM*
Cc1cc(C2CC(C(=O)NCCc3ccccc3)CN(C(=O)C3CC3)C2)ccc1F (stereo unspecified),i,i,31.6µM*,-14.9%,?
CN(Cc1cccnc1)C1CN(C(=O)c2cnn(C)c2)C1,28.2µM*,-10.2%,4.5%,-3.7%,0.3%
O=C1NC(C(=O)O)Cn2cccc21 (stereo unspecified),i,1.4%,-6.0%,1.2%,-0.9%
Cc1cc(C)c(CNC(=O)c2cc(-c3ccccc3F)cc3c2OCCN3C(C)C)c(=O)[nH]1,i,-12.1%,?,1.1%,?
COc1ccc(-c2cc(C[C@H]3CNCC[C@H]3CC(=O)N3CCC(Cc4ccccc4)CC3)no2)cc1,i,1.6%,?,-0.3%,?
SMILES,FLuc inh,GPT2 inh,3T3 cytotox,NPR1 antag,HEK cytotox
Cc1cnc(CCNS(=O)(=O)c2cccc(F)c2)n1Cc1ccc(F)cc1,nt,-6.8%,?,nt,39.8µM*
COCC(=O)N[C@H]1CO[C@H]2[C@@H]1OC[C@@H]2Nc1nccc(-c2cccc(F)c2)n1,i,0.1%[88.5 µM],?,2.6%[70.6 µM],100µM*
O=C(c1ccccc1)N1CCCN(c2cc(-c3ccc(Cl)cc3)[nH]n2)CC1,i,-15.9%,?,-17.6%,?
COc1cccc(C(=O)N2CCCC(C(=O)N3CCCC(c4nc5ccncc5[nH]4)C3)C2)c1 (stereo unspecified),nt,i,-18.4%,nt,-3.0%
Cc1ccc(-c2cc3c(=O)n(CCNC(=O)Cc4cccc(F)c4)ccn3n2)cc1C,3.55µM*,0.7%,?,?,-17.7%
COc1cccc(-c2ccc(CN3CCCC(NC(=O)C4CC4)C3)cc2)c1 (stereo unspecified),nt,nt,?,nt,35.5µM*
COc1ccccc1Nc1ccnc(N2CCC(NC(=O)c3cccc(Cl)c3)CC2)n1,nt,-1.2%,?,nt,?
O=C(NCc1cc(F)cc(F)c1)[C@H]1CN(Cc2ccccc2)C[C@H]1C(=O)O,i,-13.7%,?,2.2%,?
COc1ccc(CN[C@@H]2C=C[C@@H](c3c(C)nn(-c4ccc(OC)cc4)c3C)C2)cc1,?,-6.8%[88.5 µM],31.6µM*,-29.6%[70.6 µM],50.1µM*
O=C(Cc1ccccc1)NCc1ccnc2[nH]ccc12,35.5µM*,i,-5.5%[138 µM],-14.9%[70.6 µM],-2.6%[172 µM]
COc1ccc(NC(=O)CN2C(=O)NC3(CCOCC3)C2=O)c(OC)c1,i,-5.8%,i,3.7%,-2.0%
CN1CCCN(C[C@@H]2CN(C(=O)CCn3cccn3)C[C@@H]2CO)CC1,i,-8.3%,i,26.2%,i
CC(C)CCN1CCC(Cc2ccc(C(=O)NC3CC3)cc2)CC1,i,i,?,-2.9%,?
O=S(=O)(c1ccccc1Cl)N1CCCC(CO)(Cc2cccc(Cl)c2)C1 (stereo unspecified),i,i,?,-26.7%,25.1µM*
O=C1[C@@H]2C[C@@H](CN2Cc2cnc3ccccc3c2)Oc2ccccc2N1CC1CC1,i,i,?,-23.5%[70.6 µM],50.1µM*
Cc1nn(-c2ccccc2)c2c1C(C1CC1)N(C1CCCN(C(=O)c3ccccc3)C1)C2=O (stereo unspecified),nt,nt,-34.2%,nt,?
CCc1ccc(NC(=O)N2CC3CC(C2)[C@H]2CCCC(=O)N2C3)cc1 (stereo partly specified),i,-0.7%,i,0.6%,17.3%
CC(=O)NC1(C)CCN(Cc2ccc(-c3cccc(Cl)c3)cc2)C1 (stereo unspecified),i,-1.0%[88.5 µM],?,-22.4%[70.6 µM],89.1µM*
CNC(=O)[C@H]1C[C@H](Oc2cccnc2)CN1C(=O)NC1CCCCC1,i,i,i,-10.0%,i
COCC(=O)NC1CCCN(Cc2ccc(-c3cccc(OC)c3)cc2)C1 (stereo unspecified),nt,-59.7%,?,nt,?
Cc1cnc(CC2CCN(S(=O)(=O)c3ccccc3)CC2)n1Cc1ccc(F)cc1,nt,i,?,nt,?
Cc1cc(-c2ccnc(-c3nnc(C)n3CCc3ccccc3)c2)ccn1,i,-26.3%[88.5 µM],79.4µM*,-11.4%[70.6 µM],?

# Source: PubChem (National Center for Advancing Translational Sciences (NCATS))
